Measurements taken from PubChem BioAssay AID1224852 (National Center for Advancing Translational Sciences (NCATS), 2016).
Results filed as inconclusive are left out. Unmarked numbers belong to inactive results. Calls come from the whole dose curve; as a rule, active = well fitted curve in the direction sought with a large enough effect (not every such curve was filed as active); inconclusive = small, poorly fitted or top-dose-only effect, or effect the other way, or another doubt; inactive = no such curve, though single readings can be large or run the other way.

Assay: Cell viability assay for measurement of the protective activity of small molecules against cell death caused by Zika virus infection in human neural progenitor cells (hNPCs);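 note: 0% = ZIKV-infected cells without compound and 100% = uninfected cells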
Conditions: hNPC ZIKV-induced death protection, ATP luminescence, 72 h; series mostly up to 46.1 µM; protection, negative = more death: at the top concentration
In short: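 Human neural progenitor cells pretreated 1 h with compounds, then infected with Zika virus at 2 FFU/cell for 72 h at 37 C. Viability read as ATP-content luminescence; values are percent inhibition of the virus-induced viability loss.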

Compound	protection, negative = more death
CC(=O)Nc1ccc([C@H](C)C(=O)Nc2ncc(C(C)C)s2)cc1	-64.6%
OCc1ccc(-c2ccc(-c3ccc(CO)s3)o2)s1	-81.6%
O=C(O)Cc1ccc(-c2ccccc2)cc1	-0.374%
COc1cc2nc(-c3ccc(N4CCN(C)CC4)cc3)nc(NCCN3CCOCC3)c2cc1OC	-80.9%
C[C@@H]1CCN(C(=O)CC#N)C[C@H]1N(C)c1ncnc2[nH]ccc12	8.69%
O[C@@H](COc1cccc2ncccc12)CN1CCN(C2c3ccccc3[C@@H]3[C@H](c4ccccc42)C3(F)F)CC1 (stereo partly drawn)	-81.6%
CC(C(=O)O)c1ccc(-c2ccccc2)c(F)c1 (stereo not drawn)	-5.89%
CN(C)CCCSc1ccccc1NC(=O)/C=C/c1ccccc1	8.23%
N#CC1(c2ccc(NC(=O)c3cccnc3NCc3ccncc3)cc2)CCCC1	-13.3%
O=C(/C=C/c1ccccc1)NCCO	9.32%
O=C1NC(=O)C(=Cc2ccc(-c3ccc(F)cc3)o2)S1	-16.4%
O=C(Nc1ccc(OC(F)(F)F)cc1)c1sccc1NCc1ccnc2ccccc12	-51.9%
O=C(O)c1ccccc1Nc1cccc(C(F)(F)F)c1	2.86%
N#C/C(=C\c1ccc(O)c(O)c1)C(=O)Nc1ccccc1	-61.2%
CC1(C)OC2=C(C(=O)c3ccccc3C2=O)[C@H](NCc2ccccc2)[C@H]1O	-81.5% [at 88.3 µM]
O=C(Nc1cc2cc[nH]c2cn1)c1ccccc1	-76.8%
COc1ccc(/C=C/C(=O)Nc2ccccc2C(=O)O)cc1OC	-34.7%

Compound	protection, negative = more death
O=C1c2ccccc2-[n+]2ccc3c([nH]c4ccccc43)c21	-85.7%
Cc1c(N)c(=O)n(-c2ccccc2)n1C	-5.6%
Cc1ccc(O)c(-n2nc3ccccc3n2)c1	8.06%
O=c1c2ccccc2nc2n1CCc1c-2[nH]c2ccccc12	-32.5%
Nc1ccc(-c2ccc3ccccc3n2)cc1	-48.7%
O=C1C(Cl)=C(NCCN2CCOCC2)C(=O)c2ncccc21	-79.3%
Nc1c(S(=O)(=O)O)cc(Nc2ccc(Nc3nc(Cl)nc(Nc4ccc(S(=O)(=O)O)cc4)n3)c(S(=O)(=O)O)c2)c2c1C(=O)c1ccccc1C2=O	-33.4%
CC(O)=C(C#N)C(=O)Nc1ccc(C(F)(F)F)cc1	-61.6%
CN1CC(=O)N/C1=N/C(=O)Nc1cccc(Cl)c1	-11.7%
CC(=NNC(=S)N1CCC1)c1ccccn1	-76.1%
O=c1cc(-c2ccccc2)oc2cc(O)c(O)c(O)c12	-62.6%
CN1CCN(c2cc3c(nn2)Oc2ccccc2N3C)CC1	8.35% [at 23.8 µM]
NC1CCC(Nc2nc(Nc3ccc(C(=O)N4CCCCC4)cc3)c3ncn(-c4cccc(F)c4)c3n2)CC1 (stereo not drawn)	-79.2%
O=S(=O)(O)c1ccc2nc(-c3ccccc3)[nH]c2c1	2.17%
Cc1cc(O)c2c(c1)C(=O)c1cc(O)cc(O)c1C2=O	-8.67%
CCOCCOC(=O)/C=C/c1ccc(OC)cc1	-28.4%
